Drawing on PubChem BioAssay (NCI), this text covers growth for 24 compounds.

Among the test systems are T-47D breast; BT-549 breast; MDA-MB-435 melanoma; SW-620 colon; MCF7 breast; HCT-116 colon; HCC-2998 colon; KM12 colon.
Assay in all cases: NCI-60 one-dose screen, 48 h (100 = growth as untreated, 0 = no growth, -100 = all killed)
Settings in all cases: 10 µM unless noted

The panel holds about 83,000 compounds, 20% with a hit somewhere; the sample as a whole holds those more often.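 In brief: 96-well plates, 48 h treatment, single concentration, percent growth endpoint.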 Values without a mark were called inactive. Calls of active or inactive are those of the source. Rule for the calls: active = growth percent below 10; inactive = the rest.

For `O=C(Nc1ccc(Cl)c(C(F)(F)F)c1)c1ccc(Nc2ccc(Cl)nn2)cc1`, the growth is 28.6% in the test with T-47D breast; 37.2% with BT-549 breast; 80.2% in the test on MDA-MB-435 melanoma; 96.8% in the test on SW-620 colon; 53% in the test on MCF7 breast; 53.5% in the test with HCT-116 colon. The growth in the test on HCC-2998 colon is 67.4%; with KM12 colon, 51.1%.
For `CCN(CC)C(Cl)=Nc1ccc(Cl)cc1`, the growth in the test on T-47D breast was 102%; with BT-549 breast, 112%; with MDA-MB-435 melanoma it was 100%; with SW-620 colon, 102%; in the test with MCF7 breast, 101%; in the test with HCT-116 colon it was 98.1%. Further, the growth in the test on HCC-2998 colon is 101%; in the test with KM12 colon, 107%.
Turning to `CCCCCc1c(C)[nH]c(/C=C2\N=C(c3ccc[nH]3)C=C2CC)c1C`, the growth in the test on T-47D breast was -75% (active); in the test on BT-549 breast, -96.6% (active); in the test with MDA-MB-435 melanoma, -77.9% (active); with SW-620 colon it was -92.6% (active); with MCF7 breast, -85.3% (active); in the test on HCT-116 colon, -95.4% (active). For the same compound, the growth is -90.4% (active) in the test with HCC-2998 colon and -91.4% (active) in the test on KM12 colon.
For the compound `COc1ccc(/C(=C\c2cc(OC)c(OC)c(OC)c2)C(=O)N2CCN(c3ccccc3)CC2)cc1O`, the growth in the test with T-47D breast was 87.4%; in the test with BT-549 breast it was 103%; in the test with MDA-MB-435 melanoma it was 98.1%; with SW-620 colon, 104%; in the test with MCF7 breast, 92.5%; in the test on HCT-116 colon, 106%. The growth with HCC-2998 colon was 98.1%; in the test with KM12 colon, 96.7%.
Regarding `Cc1c(O)c(=O)n(-c2ccccc2)n1C`, the growth with T-47D breast was 99.5%; with BT-549 breast, 109%; with MDA-MB-435 melanoma, 109%; in the test with SW-620 colon it was 114%; with MCF7 breast it was 101%; in the test with HCT-116 colon, 109%. The growth in the test on HCC-2998 colon is 97.3%; with KM12 colon, 105%.
For the compound `COc1cc(C(=O)/C=C/c2cn(-c3ccccc3)nc2-c2cccc(Nc3ccnc4cc(Cl)ccc34)c2)cc(OC)c1OC`, the growth in the test on T-47D breast was 95.4%; in the test with BT-549 breast it was 93.3%; with MDA-MB-435 melanoma, 66.9%; with SW-620 colon, 99.1%; in the test with MCF7 breast, 71.2%; with HCT-116 colon it was 68.1%. Besides, the growth in the test with HCC-2998 colon was 108%; in the test with KM12 colon, 93.5%.
`COc1ccc(-c2nc(-c3cc(OC)cc(OC)c3)[nH]c2-c2ccc(OC)cc2)cc1`: the growth in the test on T-47D breast is 6.56% (active); in the test on BT-549 breast, 51%; in the test with MDA-MB-435 melanoma it was 48.7%; with SW-620 colon it was 73.6%; in the test with MCF7 breast it was 34.9%; with HCT-116 colon it was 40.8%. Besides, the results for the growth in the test with HCC-2998 colon and in the test on KM12 colon were 42.9% and 46.5%, respectively.
On to `O=C(OCc1ccc2c(Br)cc(Br)c(O)c2n1)c1cc2ccccc2[nH]1`, for which the growth was -69.5% (active) in the test on T-47D breast; -84.3% (active) in the test on BT-549 breast; -80.6% (active) in the test on MDA-MB-435 melanoma; -69.2% (active) in the test with SW-620 colon; -35.5% (active) with MCF7 breast; -72.9% (active) with HCT-116 colon. In addition, the growth in the test on HCC-2998 colon was -77.7% (active); with KM12 colon, -19% (active).
Take `O=NN(CC(=O)NNc1ccccc1)CC(=O)NNc1ccccc1`: the growth in the test with T-47D breast was 46.6%; in the test on BT-549 breast, 103%; in the test with MDA-MB-435 melanoma it was 30.5%; in the test on SW-620 colon it was 31.1%; with MCF7 breast, 69.5%; in the test with HCT-116 colon, 57%. Moreover, the growth in the test on HCC-2998 colon was 68.9%; in the test on KM12 colon, 37.9%.
As to `CCN1CCN(Cc2ccc(NC(=O)c3nc4ccc5[nH]ncc5c4c4c3CCCC4)cc2C(F)(F)F)CC1`, the growth in the test with T-47D breast was -69.3% (active); in the test with BT-549 breast, 79.6%; in the test on MDA-MB-435 melanoma it was -87.9% (active); in the test with SW-620 colon, -58.3% (active); in the test with MCF7 breast, -71.4% (active); with HCT-116 colon it was -77.9% (active). In addition, the values for the growth with HCC-2998 colon and in the test with KM12 colon were -58.1% (active) and 4.08% (active), respectively.
Take `CC(C)NCCCCCNc1cc(O)cc2cccnc12`: the growth in the test on T-47D breast was 31.3%; with BT-549 breast, 104%; in the test with MDA-MB-435 melanoma it was 101%; in the test with SW-620 colon it was 83.1%; in the test on MCF7 breast, 43.3%; in the test on HCT-116 colon it was 65.5%. The growth in the test with HCC-2998 colon is 54.6%; with KM12 colon, 100%.
With `CCc1ccc(-c2ccc(NC3CCCCCC3)nn2)cc1S(N)(=O)=O`, the growth with T-47D breast was 103%; in the test on BT-549 breast it was 103%; in the test on MDA-MB-435 melanoma it was 106%; in the test with SW-620 colon it was 98.8%; in the test on MCF7 breast, 95.2%; with HCT-116 colon it was 103%. The figures for the growth in the test with HCC-2998 colon and with KM12 colon were 102% and 110%, respectively.
`CC(C)OC(=O)c1ccc([N+](=O)[O-])cc1`: the growth in the test with T-47D breast is 108%; in the test with BT-549 breast, 113%; in the test with MDA-MB-435 melanoma, 125%; with SW-620 colon, 109%; in the test on MCF7 breast, 117%; in the test on HCT-116 colon it was 110%. In addition, the growth in the test on HCC-2998 colon and with KM12 colon was 113% each time.
For `CCN(CC)c1ccc2nc3c4ccccc4c(=O)cc-3n(-c3ccccc3)c2c1`, the growth is -7.93% (active) with T-47D breast; -21.7% (active) with BT-549 breast; -36.3% (active) in the test on MDA-MB-435 melanoma; 7.92% (active) in the test with SW-620 colon; -7.24% (active) with MCF7 breast; -31.7% (active) in the test with HCT-116 colon. Besides, the growth with HCC-2998 colon was -6.62% (active); in the test with KM12 colon it was -5.68% (active).
On to `CCN(CC)CCCNc1cccc2c(C)cc(OC)nc12`, for which the growth with T-47D breast was 98.7%; in the test with BT-549 breast, 87.4%; with MDA-MB-435 melanoma it was 115%; in the test on SW-620 colon it was 102%; in the test on MCF7 breast, 84.8%; in the test on HCT-116 colon, 95.1%. The growth in the test with HCC-2998 colon was 90.2%; in the test with KM12 colon, 100%.
Consider `c1ccc(C2=Nc3ccccc3SC2)cc1`, for which the growth was 100% with T-47D breast; 107% in the test with BT-549 breast; 105% with MDA-MB-435 melanoma; 95.4% with SW-620 colon; 86.4% in the test on MCF7 breast; 96.7% in the test with HCT-116 colon. Moreover, the figures for the growth in the test with HCC-2998 colon and in the test with KM12 colon were 104% and 97.5%, respectively.
As for `CCCCn1c(C)nc2cc(Nc3nc(Cl)nc4nc[nH]c34)ccc21`, the growth was 39.3% in the test with T-47D breast; 72.3% in the test on BT-549 breast; 90.1% in the test on MDA-MB-435 melanoma; 90.4% in the test with SW-620 colon; 75.4% with MCF7 breast; 83.6% with HCT-116 colon. The growth in the test with HCC-2998 colon is 102%; in the test with KM12 colon, 97.3%.
For the compound `COc1ccccc1/C=N\NC(=S)Nc1ccc(F)cc1`, the growth in the test on T-47D breast was 72.5%; in the test on BT-549 breast, 73.3%; in the test on MDA-MB-435 melanoma, 1.12% (active); with SW-620 colon, 37.5%; with MCF7 breast, 60.5%; in the test on HCT-116 colon, 68.7%. For the same compound, the growth in the test with HCC-2998 colon was 66.5%; in the test on KM12 colon it was 51.4%.
Turning to `COc1ccc(/C=C2\N=C(c3cccnc3)N(c3ccccc3)NC2=O)cc1`, the growth was 90.2% in the test on T-47D breast; 94.3% with BT-549 breast; 97.3% in the test on MDA-MB-435 melanoma; 92.3% with SW-620 colon; 91.5% with MCF7 breast; 97.1% in the test on HCT-116 colon. Moreover, the growth in the test with HCC-2998 colon was 99.7%; in the test on KM12 colon, 95.3%.
For `NC(=O)Nc1ccc2ncnc(Nc3cccc(O)c3)c2c1`, the growth in the test with T-47D breast was 76.6%; in the test on BT-549 breast, 108%; in the test on MDA-MB-435 melanoma, 101%; with SW-620 colon it was 99.1%; with MCF7 breast, 97.3%; with HCT-116 colon it was 109%. For the same compound, the growth is 102% in the test on HCC-2998 colon and 96.1% in the test with KM12 colon.
Regarding `O=C1C2=C(C(=O)c3c(O)ccc(O)c31)N(c1ccc(N3CCOCC3)nc1)Cc1ccccc1O2`, the growth with T-47D breast was -41% (active); in the test with BT-549 breast, -78.5% (active); in the test on MDA-MB-435 melanoma it was -28.6% (active); with SW-620 colon, -54.3% (active); with MCF7 breast, -34.2% (active); in the test with HCT-116 colon, -84.5% (active). The growth in the test on HCC-2998 colon was -66.3% (active); with KM12 colon, -34.9% (active).
`Nc1nc(N)c2cc(Sc3ccc(Cl)cc3)ccc2n1`: the growth with T-47D breast was 56.4%; with BT-549 breast, 54.7%; in the test on MDA-MB-435 melanoma, 28.6%; in the test with SW-620 colon, 25.8%; in the test with MCF7 breast it was 19.7%; in the test on HCT-116 colon, 16.2%. Besides, the growth is 6.07% (active) with HCC-2998 colon and 20.5% in the test with KM12 colon.
In the case of `CNCc1cccc2c1OCCOCCOCCC(C)S(=O)(=O)c1ccc(cc1)-c1cnc(N)c(n1)C(=O)N2` (configuration not stated), the growth in the test with T-47D breast is 32.8%; with BT-549 breast, 43.9%; with MDA-MB-435 melanoma, 42.8%; with SW-620 colon it was 27.6%; in the test on MCF7 breast, 37.9%; in the test with HCT-116 colon it was -2.15% (active). In addition, the growth with HCC-2998 colon is 79%; in the test with KM12 colon, 47.5%.
Take `CCOC(=O)c1ccc(N(CCC(=O)O)C(C)=O)cc1`: the growth in the test with T-47D breast is 112%; in the test with BT-549 breast, 94.9%; in the test with MDA-MB-435 melanoma it was 122%; in the test on SW-620 colon, 106%; in the test with MCF7 breast, 99.9%; in the test with HCT-116 colon, 104%. Besides, the growth in the test on HCC-2998 colon was 113%; with KM12 colon, 117%.
